For nine compounds, growth inhibition results are on record in PubChem BioAssay (NCI).

Molecules are shown by their SMILES. Compounds without any hit were thinned out: in the full panel of roughly 79,000, 15% have a hit. Unmarked numbers belong to inactive results. The source made the active and inactive calls. Rule as the data show it: active = growth inhibition above about 70%; inactive = the rest.

A short description of assay [1]: NCI Yeast Anticancer Drug Screen. Data for the rad50 strain (AID 155).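 Also: 0% = growth of vehicle-only cultures of the same strain.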 The note with it: S. cerevisiae rad50 strain growth inhibition, hits give high values. The essentials:
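Growth of the mutant yeast was measured after compound exposure and referenced to vehicle-treated cultures.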

Assay [2] in a line: NCI Yeast Anticancer Drug Screen. Data for the mec2-1 strain (AID 157). The following applies: S. cerevisiae mec2-1 strain, hits give high values. The essentials:
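Growth inhibition is read against vehicle-treated controls after compound exposure of the mec2-1 yeast strain, which is defective in DNA damage repair or cell cycle control.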

The nature of assay [3]: NCI Yeast Anticancer Drug Screen. Data for the sgs1 mgt1 strain (AID 161).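 Also: 0% = growth of cultures given vehicle only.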 The note with it: S. cerevisiae sgs1 mgt1 strain, hits give high values. Put shortly:
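Growth of a repair-deficient yeast mutant was monitored after compound treatment and expressed as inhibition relative to vehicle-treated cultures.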

Assay [4] in a line: NCI Yeast Anticancer Drug Screen. Data for the cln2 rad14 strain (AID 165).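 Also: 0% = growth equal to vehicle treated cultures.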 The following applies: S. cerevisiae cln2 rad14 strain, hits give high values. The essentials: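 Growth inhibition, relative to vehicle-treated controls, is the read-out. The test organism is a yeast strain with defined genetic alterations, cln2 rad14.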
The nature of assay [5]: NCI Yeast Anticancer Drug Screen. Data for the bub3 strain (AID 167). The following applies: S. cerevisiae bub3 mutant strain, hits give high values. Put shortly: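 Whole-cell yeast assay. The mutant strain was incubated with compounds, and growth inhibition was determined by comparison with vehicle-treated cells.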
The nature of assay [6]: NCI Yeast Anticancer Drug Screen. Data for the mlh1 rad18 strain (AID 175). The note with it: S. cerevisiae mlh1 rad18 strain growth inhibition, hits give high values. Put shortly: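 Cells of a genetically altered yeast strain, deficient in DNA damage repair, were treated with compound. Their growth was then compared with that of vehicle-treated cultures to give inhibition.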

The mark [7] stands for this setting: at 5.0 µM (retest, dose inferred, filed as 0.5).
Setting [8] is: at 50.0 µM (retest, dose inferred, filed as 5.0).

With `Nc1nc(-c2ccccc2)c(-c2ccccc2)c(-c2nc(N)nc(-c3ccccc3)c2-c2ccccc2)n1`, the growth inhibition is 7% in assay [1] (setting [7]); -3% in assay [1] (setting [8]); -4% in assay [1] (at 50.0 µM); 6% in assay [2] (setting [7]); 16% in assay [2] (setting [8]); -6% in assay [2] (at 50.0 µM). Further, the growth inhibition in assay [3] (setting [7]) is -1%; in assay [3] (setting [8]), 0%; in assay [3] (at 50.0 µM), -16.9%; in assay [4] (setting [7]) it was 21%; in assay [4] (setting [8]), 12%; in assay [4] (at 50.0 µM), 2.45%. Besides, the growth inhibition was -1% in assay [5] (setting [7]); -9% in assay [5] (setting [8]); -17.1% in assay [5] (at 50.0 µM); -12% in assay [6] (setting [7]); -16% in assay [6] (setting [8]); 7.8% in assay [6] (at 50.0 µM).
For `c1ccc2c(c1)Nc1ccccc1[P+]21c2ccccc2Nc2ccccc21`, the growth inhibition in assay [1] (setting [7]) is 98% (active); in assay [1] (setting [8]), 99% (active); in assay [1] (at 50.0 µM), 82.8% (active); in assay [2] (setting [7]), 99% (active); in assay [2] (setting [8]), 99% (active); in assay [2] (at 50.0 µM) it was 98.8% (active). Besides, the growth inhibition is 99% (active) in assay [3] (setting [7]); 99% (active) in assay [3] (setting [8]); 59.4% in assay [3] (at 50.0 µM); 99% (active) in assay [4] (setting [7]); 99% (active) in assay [4] (setting [8]); 84.3% (active) in assay [4] (at 50.0 µM). Also, the growth inhibition in assay [5] (setting [7]) was 99% (active); in assay [5] (setting [8]), 99% (active); in assay [5] (at 50.0 µM), 98.7% (active); in assay [6] (setting [7]) it was 99% (active); in assay [6] (setting [8]) it was 99% (active); in assay [6] (at 50.0 µM), 98.6% (active).
For `Oc1ccc(-c2ccccc2)cc1Br`, the growth inhibition is 14% in assay [1] (setting [7]); 99% (active) in assay [1] (setting [8]); 99.4% (active) in assay [1] (at 50.0 µM); 3% in assay [2] (setting [7]); 100% (active) in assay [2] (setting [8]); 99.7% (active) in assay [2] (at 50.0 µM). Also, the growth inhibition was 1% in assay [3] (setting [7]); 99% (active) in assay [3] (setting [8]); 99.5% (active) in assay [3] (at 50.0 µM); -9% in assay [4] (setting [7]); 99% (active) in assay [4] (setting [8]); 98.5% (active) in assay [4] (at 50.0 µM). Moreover, the growth inhibition in assay [5] (setting [7]) was -3%; in assay [5] (setting [8]), 99% (active); in assay [5] (at 50.0 µM), 99.5% (active); in assay [6] (setting [7]) it was 9%; in assay [6] (setting [8]), 99% (active); in assay [6] (at 50.0 µM), 99.5% (active).
As for `COc1cc2c(cc1OC)C(Cl)C(c1ccc(F)cc1)=C2Cl` (configuration not stated), the growth inhibition is -23% in assay [1] (setting [7]); 0% in assay [1] (setting [8]); 17.8% in assay [1] (at 50.0 µM); 5% in assay [2] (setting [7]); 3% in assay [2] (setting [8]); 10.4% in assay [2] (at 50.0 µM). The growth inhibition in assay [3] (setting [7]) was -4%; in assay [3] (setting [8]), -3%; in assay [3] (at 50.0 µM), -5.35%; in assay [4] (setting [7]), -3%; in assay [4] (setting [8]) it was 6%; in assay [4] (at 50.0 µM), 10.4%. Further, the growth inhibition in assay [5] (setting [7]) was -2%; in assay [5] (setting [8]), 4%; in assay [5] (at 50.0 µM) it was 45.2%; in assay [6] (setting [7]) it was 0%; in assay [6] (setting [8]), -1%; in assay [6] (at 50.0 µM) it was -3.4%.
As for `O=C1C(c2ccccc2)=S=C2C=CC=CN12`, the growth inhibition was 2% in assay [1] (setting [7]); 67% in assay [1] (setting [8]); 85.2% (active) in assay [1] (at 50.0 µM); -1% in assay [2] (setting [7]); 41% in assay [2] (setting [8]); 41.1% in assay [2] (at 50.0 µM). Also, the growth inhibition in assay [3] (setting [7]) is 2%; in assay [3] (setting [8]) it was 79% (active); in assay [3] (at 50.0 µM) it was 16.8%; in assay [4] (setting [7]) it was -1%; in assay [4] (setting [8]), 17%; in assay [4] (at 50.0 µM), -0.75%. The growth inhibition is -4% in assay [5] (setting [7]); 72% (active) in assay [5] (setting [8]); 41.5% in assay [5] (at 50.0 µM); 19% in assay [6] (setting [7]); 95% (active) in assay [6] (setting [8]); 79.3% (active) in assay [6] (at 50.0 µM).
`CC1=C(C(=O)Nc2cccc(Cl)c2)C(c2ccccc2O)C(C(=O)Nc2cccc(Cl)c2)=C(C)N1`: the growth inhibition in assay [1] (setting [7]) was 25%; in assay [1] (setting [8]), 25%; in assay [1] (at 50.0 µM), 55.6%; in assay [2] (setting [7]) it was 14%; in assay [2] (setting [8]), 14%; in assay [2] (at 50.0 µM), 65%. In addition, the growth inhibition is 9% in assay [3] (setting [7]); 9% in assay [3] (setting [8]); 56.5% in assay [3] (at 50.0 µM); 10% in assay [4] (setting [7]); 10% in assay [4] (setting [8]); 59.2% in assay [4] (at 50.0 µM). Further, the growth inhibition was 12% in assay [5] (setting [7]); 12% in assay [5] (setting [8]); 57.9% in assay [5] (at 50.0 µM); 25% in assay [6] (setting [7]); 25% in assay [6] (setting [8]); 32.3% in assay [6] (at 50.0 µM).
Regarding `OCC(CO)C1c2cccc3ccc4cccc1c4c23`, the growth inhibition in assay [1] (setting [7]) was 0%; in assay [1] (setting [8]), 30%; in assay [1] (at 50.0 µM), 64.5%; in assay [2] (setting [7]) it was -3%; in assay [2] (setting [8]), 24%; in assay [2] (at 50.0 µM), 17.8%. Besides, the growth inhibition in assay [3] (setting [7]) is -2%; in assay [3] (setting [8]) it was 46%; in assay [3] (at 50.0 µM) it was 85.7% (active); in assay [4] (setting [7]) it was -6%; in assay [4] (setting [8]) it was 37%; in assay [4] (at 50.0 µM) it was 67.3%. In addition, the growth inhibition in assay [5] (setting [7]) was 13%; in assay [5] (setting [8]) it was 42%; in assay [5] (at 50.0 µM) it was 53.5%; in assay [6] (setting [7]), -4%; in assay [6] (setting [8]), 49%; in assay [6] (at 50.0 µM) it was 81.4% (active).
As for `O=C(O)CCCc1ccc2c(c1Br)C=CC2`, the growth inhibition in assay [1] (setting [7]) was 10%; in assay [1] (setting [8]), 68%; in assay [1] (at 50.0 µM), 72.3% (active); in assay [2] (setting [7]), 13%; in assay [2] (setting [8]) it was 72% (active); in assay [2] (at 50.0 µM), 63.6%. The growth inhibition was 11% in assay [3] (setting [7]); 73% (active) in assay [3] (setting [8]); 87.2% (active) in assay [3] (at 50.0 µM); 11% in assay [4] (setting [7]); 74% (active) in assay [4] (setting [8]); 72.9% (active) in assay [4] (at 50.0 µM). Further, the growth inhibition in assay [5] (setting [7]) is 8%; in assay [5] (setting [8]), 86% (active); in assay [5] (at 50.0 µM), 94% (active); in assay [6] (setting [7]) it was 3%; in assay [6] (setting [8]), 76% (active); in assay [6] (at 50.0 µM), 79.6% (active).
For the compound `Cc1ccc(C2SCc3nc4ccccc4n32)cc1` (configuration not stated), the growth inhibition in assay [1] (setting [7]) was -4%; in assay [1] (setting [8]) it was 51%; in assay [1] (at 50.0 µM), 31.2%; in assay [2] (setting [7]), -38%; in assay [2] (setting [8]), 39%; in assay [2] (at 50.0 µM), 20.8%. In addition, the growth inhibition in assay [3] (setting [7]) is -26%; in assay [3] (setting [8]), 57%; in assay [3] (at 50.0 µM), 49.1%; in assay [4] (setting [7]), 2%; in assay [4] (setting [8]), 46%; in assay [4] (at 50.0 µM), 34%. For the same compound, the growth inhibition in assay [5] (setting [7]) was -2%; in assay [5] (setting [8]), 93% (active); in assay [5] (at 50.0 µM), 70.4% (active); in assay [6] (setting [7]), 13%; in assay [6] (setting [8]), 86% (active); in assay [6] (at 50.0 µM), 48.9%.
